# Compound activity: PubChem BioAssay, National Center for Advancing Translational Sciences (NCATS)
# HepG2 tox: HepG2 cytotoxicity, counter-screen for TGF-b inhibitors; HepG2 CAGA-GFP viability, ATP luminescence, 18 h; Potency, µM (highest dose often 46.1 µM), for the others: at the top dose activity change, negative = cytotoxicity, hits mostly cytotoxic; hit rate 0.76% among 410,000
#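 CellTiter-Glo luminescence gave cytotoxicity after 18 hours at 37 degrees C. The cells were HepG2 CAGA-GFP in 1% FBS DMEM, stimulated with 500 pg/mL TGF-beta after compound addition. %Activity was normalised to no-cell wells (complete cell-killing) and DMSO (no toxicity), and curves were fitted and classified.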
# DT40 TDP1 CPT: DT40-hTDP1 cell growth loss with CPT; chicken DT40 Tdp1-/-;hTDP1 cells + 20 nM CPT, ATP luminescence, 48 h; Potency, µM (series often up to 46.2 µM), for the others: top-dose activity change, negative = growth inhibition, most hits filed as inhibitors; hit rate 12% among 420,000; AID 686979; also: % is scaled to controls: 0 for no effect and ±100 for the full control effect; nearly all actives have a fitted effect of over 55% in size
#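 Chicken DT40 Tdp1-/- cells stably complemented with human TDP1 were seeded at 400 cells/well in medium containing 20 nM camptothecin, exposed to pin-transferred compounds, and grown at 37 °C for at least 48 hr. Viability was read as ATP luminescence.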
# TGFb inhibitor: blocks TGF-b signaling | HepG2 CAGA-GFP TGF-b/SMAD3 reporter, GFP fluorescence, 18 h; TGF-beta stimulated, 500 pg/mL final | Potency, µM (titrated, usually from 46.1 µM), for the others: top-dose activity, negative = inhibition, usual class: inhibitors | hit rate 1.2% among 410,000 | AID 588855; also: % is scaled to controls: 0 for no effect and ±100 for the full control effect; nearly all actives have a fitted effect of over 65% in size
#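 HEPG2 CAGA-GFP reporter cells (1000/well, DMEM with 1% FBS) received compounds, then recombinant TGF-beta at 500 pg/mL final for 18 hours at 37 degrees C. Per-cell GFP summed per well was normalised to unstimulated and stimulated DMSO controls before curve fitting.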
# TDP1 cell noCPT: qHTS for Inhibitors of human tyrosyl-DNA phosphodiesterase 1 (TDP1): qHTS in cells in absence of CPT. Potency, µM (top dose mostly 46.2 µM), for the others: top-dose activity change, negative = growth inhibition, usual class: inhibitors. hit rate 15% among 420,000. DT40 Tdp1-/- hTDP1 cells, no CPT, ATP luminescence, 48 h; also: % is scaled to controls: 0 for no effect and ±100 for the full control effect; nearly all actives have a fitted effect of over 55% in size
#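 Stably hTDP1-transfected Tdp1-null chicken DT40 cells were treated with library compounds minus camptothecin and grown for at least 48 hr at 37 °C, after which cellular ATP was quantified by luminescence.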
# HT1080 IDH1KD tx: HT-1080 IDH1 knockdown cell toxicity (counter line). HT-1080 IDH1 knockdown viability, ATP luminescence, 48 h. Potency, µM (series often up to 46.1 µM), inactives show at the top dose activity, negative = toxicity, most hits filed as cytotoxic. hit rate 2% among 360,000;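 also: 0% = DMSO wells and -100% = cell-free medium wells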
#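 Using the IDH1-knockdown HT-1080 line run in the same batch and compound series as the NT line, viability after 48 h at 37 °C was determined by CellTiter-Glo luminescence and expressed as % activity.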
# HT1080NT lethal: kills 2HG-producing HT-1080-NT fibrosarcoma cells. Potency, µM (series often up to 46.1 µM), for inactives: at the highest dose activity, negative = less viability, actives largely listed as cytotoxic. HT-1080-NT fibrosarcoma viability, CellTiter-Glo ATP luminescence, 48 h. hit rate 1.6% among 360,000;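 also: NT is the 2HG producing partner of a matched IDH1 knockdown line; 0% = DMSO-treated cells and -100% = media-only wells without cells; nearly all actives have a fitted effect of over 55% in size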
#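 Luminescent CellTiter-Glo readout after 48 hours of compound exposure at 37 degrees C defined viability of HT-1080-NT cells. Activity was normalized to DMSO wells and cell-free media wells; concentration-response curves were fitted and assigned curve classes.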
# * hit, by the source's call; ? = inconclusive; nt = no result given; [ ] = remark or other dose. This is a sample that favours compounds with a hit; in the whole collection about 17% have one here. Calls follow the shape of the dose curve; as a rule, active = well fitted curve in the direction sought with a large enough effect; inconclusive = small, poorly fitted or top-dose-only effect, or another doubt; inactive = no such curve, though single readings can be large; an effect the other way counts as inactive or inconclusive. Potency is read from the fitted curve at half-maximal effect.
SMILES,HepG2 tox,DT40 TDP1 CPT,TGFb inhibitor,TDP1 cell noCPT,HT1080 IDH1KD tx,HT1080NT lethal
Cc1ccc2c(=O)cc(C(=O)Nc3ccc(S(=O)(=O)N4CCCCCC4)cc3)oc2c1C,-7.0%,?,?,14.6µM*,nt,nt
Cc1cc(C(=O)COC(=O)c2ccc(O)cc2)c(C)n1CC1CCCO1 (stereo not drawn),-19.8%,11.4%,0.1%,-10.3%,0.2%,-1.8%
CCCN1CC(CSC)C[C@H]2c3cccc4[nH]cc(c34)C[C@H]21 (stereo partly drawn),nt,-11.2%,nt,-10.2%,nt,nt
NC(=O)c1nn(CC(=O)Nc2cccc(S(=O)(=O)N3CCCC3)c2)c(=O)c2ccccc12,-6.7%,-25.7%,9.4%,-0.7%,1.7%,3.7%
N#C/C(=C1\SCC(c2ccccc2Cl)S1)n1ccnc1 (stereo not drawn),nt,?,nt,23.7µM*,nt,nt
Cc1cccc(NC(=O)C2CCCN2/C=C/C(=O)C(F)(F)F)c1C (stereo not drawn),-8.4%,-8.3%,3.2%,-21.0%,10.5%,19.1%
CC(C)(C)CNC(=O)[C@]1(C)CCC[C@@]2(C)C3CC[C@@]4(C)C[C@]3(CCC21)CC4=O (stereo partly drawn),-7.7%,?,-0.4%,23.1µM*,-12.8%,-0.2%
C[C@H](CO)N1C[C@H](C)[C@H](CN(C)C(=O)OCc2ccccc2)OCc2cnnn2CCCC1=O,2.0%,4.6%,1.2%,12.7%,8.2%,9.5%
Cc1cccc(-c2nc(NCCCN3CCOCC3)c3ccccc3n2)c1,-15.5%,18.4µM*,22.6%,?,?,?
COC(=O)[C@]12CCCCC=C1N(Cc1ccco1)C(=O)[C@H](CC(=O)NCc1ccc(C)o1)C2,nt,?,nt,?,10.8%,26.6%
O=C(c1ccncc1)N1CCC2(CCC(CNC(=O)C3(N4CCOCC4)CCCCC3)O2)CC1 (stereo not drawn),nt,5.3%[9.04 µM],nt,-4.8%,nt,nt
CCCn1c(NCc2ccco2)nc2c1c(=O)n(C)c(=O)n2C,-8.4%,?,?,13µM*,0.8%[9.24 µM],-1.2%
Cc1cc(OCC(O)CNC(C)c2ccccc2)ccc1C(C)C (stereo not drawn),-116.2%,23.1µM*,?,23.1µM*,18.4µM*,23.1µM*
COc1ccc(NC(=O)Cn2c(=O)n(-c3ccc(OC)cc3)c(=O)c3ccc(C(=O)NCc4ccc(C)cc4)cc32)cc1,9.9%,?,-6.6%,-1.8%,nt,nt
Cc1cnc(CNc2cc(-c3cccnc3)ncn2)cn1,nt,-6.0%,nt,?,nt,nt
C[C@@H]1CN([C@H](C)CO)C(=O)c2cc(NC(=O)Nc3ccc(C(F)(F)F)cc3)ccc2O[C@H]1CN(C)S(=O)(=O)c1ccc(Cl)cc1,2.0%,5.17µM*,?,5.8µM*,-22.3%,-25.1%
COc1ccccc1NC(=O)CSc1nccc(-c2ccco2)n1,-4.9%,-24.4%,2.3%,-18.6%,6.6%,3.4%
Cc1cc(C)cc(-n2c(N)c(C(=O)Nc3c(C)n(C)n(-c4ccccc4)c3=O)c3nc4ccccc4nc32)c1,-25.4%,7.31µM*,-26.1%,8.2µM*,?,-14.2%
CCOc1ccc(S(=O)(=O)Nc2cccc(C(=O)N3CCN(c4cccc(OC)c4)CC3)c2)cc1,-13.0%,23.1µM*,-10.6%,18.4µM*,-10.1%,-2.2%
Cc1cc(C)c2c(NC(=O)c3ccccc3Cl)c(C(=O)Nc3ccc(C)c(C)c3)sc2n1,2.5%,8.2µM*,16.1%,16.4µM*,nt,nt
CC1CC(C)CN(c2nc(N(C)c3ccccc3)nc(N)c2[N+](=O)[O-])C1 (stereo not drawn),-23.3%,?,?,13µM*,-25.2%,-19.9%
Cc1nn(CC(=O)Nc2cccc(C(F)(F)F)c2)c(=O)c2nn(-c3ccccc3)c(C)c12,-10.0%,-1.9%,1.4%,-2.9%,nt,nt
CCCC(NCC(O)COc1ccc(-c2ccccc2)cc1)c1ccccc1 (stereo not drawn),-109.9%,7.31µM*,?,4.11µM*,13µM*,-27.5%
